Screens: PubChem, National Center for Advancing Translational Sciences (NCATS)
AmpC no deterg – blocks E. coli AmpC beta-lactamase in detergent-free assay | AID 485341 | Potency, µM (highest dose often 57.1 µM), inactives show top-dose activity change, negative = inhibition, usual class: inhibitors | P00811 | 330,000 compounds, 0.52% hits | AmpC nitrocefin hydrolysis, absorbance 480 nm, 0.0001% Triton;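 further: plate controls were no compound for no effect and no enzyme for full effect; nearly all actives have a fitted effect of over 20% in size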
Target sequence (P00811 whole entry, looked up): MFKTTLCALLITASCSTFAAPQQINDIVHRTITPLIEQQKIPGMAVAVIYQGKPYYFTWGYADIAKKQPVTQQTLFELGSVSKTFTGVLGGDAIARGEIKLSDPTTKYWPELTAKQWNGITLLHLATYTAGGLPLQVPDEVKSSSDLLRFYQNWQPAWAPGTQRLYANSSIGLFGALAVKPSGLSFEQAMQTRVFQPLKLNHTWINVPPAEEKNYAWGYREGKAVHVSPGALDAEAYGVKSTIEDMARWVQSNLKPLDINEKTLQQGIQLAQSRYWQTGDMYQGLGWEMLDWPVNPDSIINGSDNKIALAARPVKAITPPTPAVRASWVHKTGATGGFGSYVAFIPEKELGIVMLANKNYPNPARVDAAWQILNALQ
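20 mM phosphate pH 7.0 + 0.01% (detergent screen) or 0.0001% Triton X-100; 5.3 nM AmpC reagent; cpd preinc 15 min RT; nitrocefin (800 uM stock) to start; A480 q20 s × 4 min; Activity was normalised to no-enzyme and no-compound control wells.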
AmpC detergent – AmpC beta-lactamase inhibition with detergent present; P00811; AmpC hydrolysis of nitrocefin, absorbance 480 nm, 0.01% Triton; Potency, µM (highest dose often 114 µM), without a hit: at the highest dose activity change, negative = inhibition, usual class: inhibitors; 370,000 compounds, 0.041% hits; AID 485294;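 further: 0% = no-compound wells and -100% = no-enzyme wells; nearly all actives have a fitted effect of over 25% in size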
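20 mM phosphate pH 7.0 + 0.01% (detergent screen) or 0.0001% Triton X-100; 5.3 nM AmpC reagent; cpd preinc 15 min RT; nitrocefin (800 uM stock) to start; A480 q20 s × 4 min; Activity was normalised to no-enzyme and no-compound control wells.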
Numbers without * were called inactive; ? = inconclusive; . = no result given; [ ] = remark or other dose. The entries come from a sample that favours hits as a whole. The call rests on the fitted dose curve; in most records, active means well fitted curve in the direction sought with a large enough effect; inconclusive means small, poorly fitted or top-dose-only effect, or another doubt; inactive means no such curve, though single readings can be large; an effect the other way counts as inactive or inconclusive. Potency means the concentration at half of the fitted maximal effect.

SMILES	AmpC no deterg	AmpC detergent
O=C(O)c1cccc(-n2cccc2/C=C2/NC(=O)N(c3ccc(Cl)cc3)C2=O)c1	12.6µM*	-6.4%
COc1ccccc1-n1nc(-c2ccccc2)c2cnc3cc(C(F)(F)F)ccc3c21	.	-0.3%
Cc1cc(C)nc(SCC(=O)Nc2ncc(Cc3cccc(Cl)c3)s2)n1	2.82µM*	-10.4%
Cc1csc(SCC(=O)Nc2cccc3nsnc23)n1	0.224µM*	-1.3%
CN1CCN(c2ccc(Cl)cc2NC(=O)c2ccc(S(=O)(=O)N(C)C)cc2)CC1	21.6%	0.6%
COc1cc(CN(C(=O)c2oc3ccccc3c2C)C2CCS(=O)(=O)C2)cc(OC)c1OC (stereo not given)	.	10.6%
CC1=C(C(=O)O)N2C(=O)C(NC(=O)c3nn(C)cc3Cl)C2SC1 (stereo not given)	-12.3%	?
CC1=CCC2C(=O)N(c3ccc4ccccc4n3)C(=O)C2C1 (stereo not given)	0.141µM*	-0.3%
CCc1ccc(S(=O)(=O)c2nnn3c2nc(Nc2cccc(C)c2C)c2sccc23)cc1	.	5.4%
O=C(Cn1c(=O)oc2cc(S(=O)(=O)N3CCCC3)ccc21)N1CCN(c2ccccn2)CC1	7.94µM*	?
O=C(O)c1cccc(-n2cccc2/C=C2/NC(=O)N(c3cccc(Cl)c3)C2=O)c1	-39.2%	2.6%
Cc1ccc(/C=C/C2=Cc3c(sc(NC(=O)CSc4n[nH]c(N)n4)c3C#N)C(C)(C)C2)o1	12.6µM*	-7.2%
O=C(CSc1nnc(CNC(=O)c2ccccc2)n1-c1cccc(Cl)c1)Nc1ccccc1F	.	10.6%
CC(=O)c1cccc(NC(=O)Cn2c(=O)c(CNc3ccc(C)cc3)cc3cc4c(cc32)OCCO4)c1	.	-3.5%
CCOC(=O)c1c(NC(=O)CSc2nnc(-c3c[nH]c4ccccc34)n2CCOC)sc2c1CCCC2	-6.5%	?
COc1cc2ccc(=O)oc2c(CC=C(C)C)c1OC	-19.7%	6.2%
Cc1cccc2sc(N(Cc3cccnc3)C(=O)C3COc4ccccc4O3)nc12 (stereo not given)	.	0.2%
CCc1cc2c(=O)c(-c3ccc4c(c3)OCO4)coc2c(CN(C)C)c1O	25.1µM*	3.1%
Cc1cccc(N2CCN(C(=O)C3CCCN(S(=O)(=O)c4ccc(Br)s4)C3)CC2)c1C (stereo not given)	.	11.0%
O=C(OCC(=O)C12CC3CC(CC(C3)C1)C2)c1ccc(O)cc1	-26.5%	.
Cc1onc(-c2c(F)cccc2Cl)c1C(=O)N[C@@H]1C(=O)N2C(C(=O)O)C(C)(C)S[C@H]12 (stereo not given in full)	.	2.51µM*
CC(=O)N1CCN=C1SCc1ccccc1F	3.55µM*	-6.5%
O=C(NN=Cc1ccc(OC(F)F)cc1)c1ccc(NS(=O)(=O)c2cccs2)cc1	-41.9%	.
CC1=CCC2C(=O)N(c3nc(C)cc(C)n3)C(=O)C2C1 (stereo not given)	-1.1%	1.6%
N#Cc1c(SCC(=O)Nc2cccc(C(F)(F)F)c2)sc2c(O)cc(=O)[nH]c12	22.4µM*	?
SMILES	AmpC no deterg	AmpC detergent
Cc1ccc(SCC(=O)n2nc(C)cc2C)cc1	-13.7%	5.2%
COc1ccc(Cl)cc1NC(=O)CSc1cn(CC(=O)N2CCCCC2)c2ccccc12	.	3.9%
Cc1occc1C(=O)NNC(=O)Nc1ccc(F)cc1F	-3.1%	-0.9%
CCOc1ccc(CCNC(=O)NCc2noc3ccc(C)cc23)cc1	.	3.2%
Cc1ccc(NC(=O)C2=CC(c3cccs3)=NS(=O)(=O)N2C)cc1	-34.2%	-10.5%
O=[N+]([O-])c1ccc(CNCc2cc(Cl)ccc2O)cc1	3.16µM*	-3.7%
Cc1cc(O)c(CN(C)C)c2c1C(=O)/C(=C/c1ccco1)O2	-3.5%	-0.2%
CCCCOc1ccccc1CC1C(=O)Nc2ccc(Br)cc21 (stereo not given)	.	19.6%
CCOc1ccccc1CNC(=O)CCn1c(=O)c2cccn2c2ccc(F)cc21	.	13.2%
Oc1ccc(/C=N/N(Cc2ccccc2)c2ccccc2)c(O)c1O	17.8µM*	-2.8%
Fc1ccc(-c2noc3ncnc(NC4CCCCC4)c23)cc1	.	-0.6%
O=C(NN=C1CCCC1)c1cc(Br)ccc1O	7.94µM*	?
CSc1cccc(NC(=O)C(c2ccccc2)N2Cc3ccccc3C2=O)c1 (stereo not given)	.	-2.9%
COc1cccc(NC(=O)Cn2c(=O)n(Cc3ccc(C(=O)NCc4ccc5c(c4)OCO5)cc3)c(=O)c3ccccc32)c1	.	17.3%
CCOC(=O)c1sc(NC(=O)CSc2n[nH]c(-c3ccccc3)n2)c(C#N)c1C	-38.9%	-3.4%
COc1nc(N)c(S(=O)(=O)c2ccccc2)cc1C#N	-30.3%	-0.3%
CC(Oc1ccc(-c2ccccc2)c(F)c1)c1ccn(S(=O)(=O)c2ccc(F)cc2)n1 (stereo not given)	-20.9%	-8.0%
c1nc(N2CCN(Cc3ccc4c(c3)OCO4)CC2)c2[nH]cnc2n1	-23.2%	?
Cc1cccc(/C=C(\C(=O)O)c2ccc(S(=O)(=O)N3CCCC3)s2)c1	31.6µM*	.
N#CCC(=O)N/N=C\c1cccc(OC/C=C/c2ccccc2)c1	12.6µM*	1.5%
COc1ccc(NC(=O)C(=O)NNC(=O)C(C)Oc2ccc(Cl)cc2Cl)cc1 (stereo not given)	31.6µM*	-8.7%
Cc1ccc(NC(=O)N2CCN(C(=O)c3nsc4ccccc34)CC2)cc1C	.	-1.1%
CCCC(=O)Nc1nc(-c2ccc3c(c2)OCCO3)cs1	11.2µM*	?
COc1cccc(CNC(=O)CCn2c(=O)c3cccn3c3ccc(F)cc32)c1OC	.	0.6%
N#Cc1nc(-c2ccc(F)cc2)oc1NCc1cccc2c1OCO2	-19.3%	-9.5%
SMILES	AmpC no deterg	AmpC detergent
COc1cc(C(=O)Nc2ccc3oc(-c4ccccc4)nc3c2)cc(OC)c1OC	.	14.9%
COc1ccc(NC(=O)c2nc3nc(C)cc(C(F)F)n3n2)c(C)c1	.	3.1%
COc1ccc(/C=C2/C(=O)N(c3nc4ccccc4s3)N=C2CSc2ccc(Cl)cc2)cc1	15.8µM*	-11.8%
CCOc1ccc(NC(=O)CC2C(=O)N(c3ccc(C)cc3)C(=O)N2Cc2ccc(OC)cc2)cc1 (stereo not given)	.	-2.1%
CCOc1ccc(N2CC(NC(=O)C(=O)c3c[nH]c4ccccc34)CC2=O)cc1 (stereo not given)	.	-2.8%
COc1ccccc1-c1cn[nH]c1-c1ccc(OCc2ccc(F)cc2)cc1O	7.08µM*	4.1%
CCCN1CCN(c2nnc(-n3cccc3C(=O)Nc3ccccc3C(F)(F)F)s2)CC1	.	2.2%
CCCOC(=O)C1C2C=CC3(CN(c4ccc(Cl)c(F)c4)C(=O)C13)O2 (stereo not given)	7.08µM*	5.2%
Cc1ccc(NC(=O)c2ccco2)c(OCc2cc(=O)n3cc(C)sc3n2)c1	.	13.2%
COc1ccc(C(=O)NC(=S)Nc2ccc3[nH]c(=O)[nH]c3c2)cc1	-13.7%	-5.6%
CC(=O)c1ccc(C(=O)N(Cc2cccnc2)c2nc3c(C)c(C)ccc3s2)cc1	.	-1.6%
CC(C)c1ccc(NC(=O)CCn2c(=O)c3cccn3c3ccccc32)cc1	.	8.9%
O=C(NN=Cc1ccccc1OC(F)F)c1ccc(NS(=O)(=O)c2cccs2)cc1	15.8µM*	.
COc1ccc2nc(NC(=O)CNS(=O)(=O)c3cccs3)sc2c1	?	-5.2%
CC(C)c1ccccc1NC(=O)COC(=O)CCN1C(=O)/C(=C\C=C\c2ccccc2)SC1=S	-36.6%	-12.6%
Cc1nc2ccccc2c(=O)n1-c1ccc(NC(=O)c2ccccc2[N+](=O)[O-])cc1	.	-3.2%
O=C(Nc1cnc2sccn2c1=O)c1ccc(Cl)cc1Cl	-12.2%	-2.7%
COc1cccc(NC(=O)Nc2ccc3nc(N4CCN(C)CC4)cc(C)c3c2)c1	.	7.0%
